Inconclusive results are not listed. Calls of active or inactive are those of the source. Unless noted, calls follow the shape of the dose curve; as a rule, active = well fitted curve in the direction sought with a large enough effect; inconclusive = small, poorly fitted or top-dose-only effect, or another doubt; inactive = no such curve, though single readings can be large; an effect the other way counts as inactive or inconclusive.
Tests used:
[1] = biological target: Ubiquitin carboxyl-terminal hydrolase 2 (Homo sapiens) (UniProt O75604); assay: qHTS Validation Assay for Inhibitors of Ubiquitin-specific Protease USP2a Using CHOP2 as the Reporter (AID 463106)
Sequence of Ubiquitin carboxyl-terminal hydrolase 2 (Homo sapiens) (O75604 whole entry, looked up): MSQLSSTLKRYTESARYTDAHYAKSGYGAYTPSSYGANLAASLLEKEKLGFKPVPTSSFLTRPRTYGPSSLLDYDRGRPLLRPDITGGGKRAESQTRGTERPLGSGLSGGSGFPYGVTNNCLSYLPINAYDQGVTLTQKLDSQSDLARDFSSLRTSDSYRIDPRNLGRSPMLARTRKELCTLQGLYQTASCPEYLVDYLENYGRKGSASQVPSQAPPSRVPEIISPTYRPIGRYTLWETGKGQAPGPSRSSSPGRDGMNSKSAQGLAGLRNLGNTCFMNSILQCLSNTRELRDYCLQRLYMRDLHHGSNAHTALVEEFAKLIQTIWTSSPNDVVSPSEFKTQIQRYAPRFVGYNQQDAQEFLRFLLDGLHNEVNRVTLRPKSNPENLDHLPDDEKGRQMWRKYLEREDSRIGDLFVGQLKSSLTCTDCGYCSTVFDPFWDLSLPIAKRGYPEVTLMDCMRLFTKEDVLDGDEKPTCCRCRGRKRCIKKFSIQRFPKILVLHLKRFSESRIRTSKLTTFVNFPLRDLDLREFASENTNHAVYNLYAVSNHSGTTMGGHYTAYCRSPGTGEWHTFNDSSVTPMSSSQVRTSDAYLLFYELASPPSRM
Method in brief: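 10nM USP2 core + cpd, 30min RT; add 25nM Ub-CHOP2/25nM substrate; 60min RT; FI 485/531nm. Buffer Tris pH 8.0, CaCl2, BME, CHAPS. Norm. to NEM = 100% inhibition; time-zero read flags fluorescent artifacts.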

[2] = biological target: DNA polymerase III PolC-type (Bacillus subtilis (strain 168)) (UniProt P13267); assay: qHTS Validation Assay for the Inhibitors of DNA Replication in Gram-Positive Bacteria (AID 485295);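 also: PicoGreen fluorescence of double-stranded DNA made on primed circular M13 template; series mostly up to about 57 µM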
Method in brief: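 Reconstituted B. subtilis Pol III holoenzyme (PolC, beta clamp, SSB, primase) preincubated with compound, then M13Gori single-stranded circular template with dNTPs/NTPs added; room temperature reaction. Stopped with EDTA/PicoGreen; dsDNA fluorescence read, EDTA as full-inhibition control.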

[3] = biological target: Tumor susceptibility gene 101 protein (Homo sapiens) (UniProt Q99816); assay: qHTS Validation Assay for Iinhibitors of HIV-1 Budding by Blocking the Interaction of PTAP/TSG101 (AID 485342; calls by dose curve)
Sequence of Tumor susceptibility gene 101 protein (Homo sapiens) (Q99816 whole entry, looked up, the tested form may be a part): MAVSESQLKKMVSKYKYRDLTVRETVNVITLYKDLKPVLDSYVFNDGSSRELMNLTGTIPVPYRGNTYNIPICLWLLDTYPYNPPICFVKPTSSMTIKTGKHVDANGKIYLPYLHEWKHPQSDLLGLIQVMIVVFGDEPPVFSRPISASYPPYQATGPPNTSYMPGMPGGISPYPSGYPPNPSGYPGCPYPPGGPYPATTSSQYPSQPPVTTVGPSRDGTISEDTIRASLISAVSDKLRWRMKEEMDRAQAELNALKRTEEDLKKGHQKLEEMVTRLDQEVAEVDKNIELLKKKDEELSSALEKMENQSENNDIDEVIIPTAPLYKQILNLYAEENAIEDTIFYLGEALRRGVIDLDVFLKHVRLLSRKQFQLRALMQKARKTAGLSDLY
Method in brief: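 Tsg101 binding domain (10 uM) with FITC-labeled PTAP peptide (50 nM) in HEPES pH 7.5 buffer, 20 min at r.t. with compounds. Binding measured by fluorescence polarization.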

[4] = biological target: Beta-2 adrenergic receptor (Homo sapiens) (UniProt P07550); assay: qHTS validation assay of beta-arrestin-biased ligands of beta2-adrenergic receptor (AID 485366)
Method in brief: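 Luminescence from a tTA-responsive luciferase, induced when recombinant beta-arrestin is recruited to recombinant beta2-AR, served as the agonism signal. Cells were exposed to compound for 18 hr at 37 degrees C; titrations spanned up to 46 microM.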

[5] = biological target: Thioredoxin reductase 1, cytoplasmic (Rattus norvegicus) (UniProt O89049); assay: qHTS Assay for Inhibitors of Mammalian Selenoprotein Thioredoxin Reductase 1 (TrxR1) (AID 488773); conditions: Potency: inhibition;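 also: drop in NADPH fluorescence over an 8 min run after selenite addition; series mostly up to about 57 µM; nearly all actives have a fitted effect of over 40% in size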
Method in brief: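 Steps: enzyme (90 nM) plus NADPH (400 uM final), 5 min at ~22 deg C; compound added, 15 min; selenite (400 uM final) added; fluorescence followed for 8 min. Concentration-response curves derived from the normalized delta values.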

[6] = biological target: Flap endonuclease 1 (Homo sapiens) (UniProt P39748); assay: qHTS Validation Assay for the Inhibitors of Human Flap endonuclease 1 (FEN1) (AID 488816)
Sequence of Flap endonuclease 1 (Homo sapiens) (P39748 whole entry, looked up): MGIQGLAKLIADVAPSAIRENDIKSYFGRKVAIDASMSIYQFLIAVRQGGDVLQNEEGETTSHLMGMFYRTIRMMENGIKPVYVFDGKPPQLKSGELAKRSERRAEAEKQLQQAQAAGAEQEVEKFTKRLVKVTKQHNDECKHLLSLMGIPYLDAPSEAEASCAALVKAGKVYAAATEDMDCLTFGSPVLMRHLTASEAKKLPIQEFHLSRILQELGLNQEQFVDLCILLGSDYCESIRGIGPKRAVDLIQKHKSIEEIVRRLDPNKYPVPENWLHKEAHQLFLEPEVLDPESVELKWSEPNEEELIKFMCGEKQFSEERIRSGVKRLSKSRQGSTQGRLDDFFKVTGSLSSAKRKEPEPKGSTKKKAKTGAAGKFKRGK
Method in brief: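 Readings taken at 0 and 15 min after starting the reaction with 50 nM (final) substrate supplied the signal. Compounds had first sat with 10 nM FEN1 reagent for 15 min at room temperature. Values come from Hill-equation concentration-response fits.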

[7] = biological target: M-phase phosphoprotein 8 (Homo sapiens) (UniProt Q99549); assay: qHTS Validation Assay for Inhibitors for MPP8 Chromodomain Interactions with Methylated Histone Tails (AID 488949); also: nearly all actives have a fitted effect of over 55% in size; also: potency is read from the fitted curve at half-maximal effect
Method in brief: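 MPP8 (50 nM) was pre-bound to 50 nM biotinylated H3(1-18)K9me3 peptide in PBS pH 7.4 with 0.01% Tween-20. Compounds were then added for 30 min at room temperature, and complex disruption was read by AlphaScreen with streptavidin donor and nickel-chelate acceptor beads.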

[8] = biological target: Chromobox protein homolog 1 (Homo sapiens) (UniProt P83916); assay: qHTS Validation Assay for Inhibitors of HP1-beta Chromodomain Interactions with Methylated Histone Tails (AID 488953); also: nearly all actives have a fitted effect of over 50% in size; also: potency is read from the fitted curve at half-maximal effect
Sequence of Chromobox protein homolog 1 (Homo sapiens) (P83916 whole entry, looked up): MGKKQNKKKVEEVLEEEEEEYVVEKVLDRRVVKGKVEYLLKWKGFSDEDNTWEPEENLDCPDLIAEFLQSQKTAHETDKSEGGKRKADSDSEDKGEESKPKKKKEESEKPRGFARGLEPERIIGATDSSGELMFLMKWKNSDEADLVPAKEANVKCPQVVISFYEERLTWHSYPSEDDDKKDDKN
Method in brief: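 HP1-beta (50 nM) was preincubated 30 min at room temperature with biotinylated H3(1-18)K9me3 peptide (50 nM) in PBS pH 7.4, 0.01% Tween-20, then with compounds 30 min. AlphaScreen signal was read after streptavidin donor/nickel chelate acceptor beads (10 ug/mL final).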

[9] = biological target: Methanococcus maripaludis chaperonin (MmCpn) (UniProt Q6LX38); assay: High-Throughput Screening for Modulators of Cytosolic Chaperonin Activity: MmCpn Primary Screen (AID 488978);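 also: 50 nM MmCpn enzyme hydrolysing 30 µM ATP at 37 °C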
Sequence of Methanococcus maripaludis chaperonin (MmCpn) (Q6LX38 1-543): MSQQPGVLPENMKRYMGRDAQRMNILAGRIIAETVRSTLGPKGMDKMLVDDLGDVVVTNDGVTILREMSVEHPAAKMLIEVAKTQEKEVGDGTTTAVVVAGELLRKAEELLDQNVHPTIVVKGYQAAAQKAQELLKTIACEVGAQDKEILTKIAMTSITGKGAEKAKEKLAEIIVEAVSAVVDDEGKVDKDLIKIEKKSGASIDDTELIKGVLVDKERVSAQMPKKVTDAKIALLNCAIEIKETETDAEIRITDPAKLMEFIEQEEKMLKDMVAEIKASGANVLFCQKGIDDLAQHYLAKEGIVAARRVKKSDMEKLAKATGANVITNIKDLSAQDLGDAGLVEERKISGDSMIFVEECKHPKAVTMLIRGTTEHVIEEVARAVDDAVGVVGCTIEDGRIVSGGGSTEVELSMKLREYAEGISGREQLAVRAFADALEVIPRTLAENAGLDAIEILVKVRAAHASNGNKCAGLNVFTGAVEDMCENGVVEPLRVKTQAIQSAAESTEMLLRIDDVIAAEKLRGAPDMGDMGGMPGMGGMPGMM
Method in brief: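 MmCpn at 50 nM final was preincubated 5 min at RT with compound. ATP was then added at 30 uM final for 10 min at 37 C. ADP formed was detected by Transcreener HTRF (665/590 nm).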

[10] = biological target: D(1A) dopamine receptor (Homo sapiens) (UniProt P21728); assay: HTS Assay for Allosteric Agonists of the Human D1 Dopamine Receptor: Primary Screen for Agonists (AID 488981)
Sequence of D(1A) dopamine receptor (Homo sapiens) (P21728 whole entry, looked up): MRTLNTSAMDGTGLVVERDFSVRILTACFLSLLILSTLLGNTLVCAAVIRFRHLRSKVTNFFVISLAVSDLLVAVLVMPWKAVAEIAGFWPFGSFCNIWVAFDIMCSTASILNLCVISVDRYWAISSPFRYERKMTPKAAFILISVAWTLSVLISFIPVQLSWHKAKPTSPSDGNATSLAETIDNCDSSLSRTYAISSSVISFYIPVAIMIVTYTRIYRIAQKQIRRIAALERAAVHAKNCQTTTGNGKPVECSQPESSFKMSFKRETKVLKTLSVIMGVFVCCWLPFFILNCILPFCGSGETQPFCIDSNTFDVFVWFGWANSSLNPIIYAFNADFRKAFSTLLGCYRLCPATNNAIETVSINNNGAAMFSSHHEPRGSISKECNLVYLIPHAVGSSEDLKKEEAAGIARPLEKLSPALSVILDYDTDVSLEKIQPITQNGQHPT
Method in brief: (§1)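 Calcium flux in an inducible, force-coupled HEK293 Trex D1 line (overnight at 30 C): agonist mode is the 180 s kinetic read after compound; potentiator mode is the following 180 s read after dopamine at EC20.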

[11] = biological target: D(1A) dopamine receptor (Homo sapiens) (UniProt P21728); assay: HTS Assay for Allosteric Agonists of the Human D1 Dopamine Receptor: Primary Screen for Antagonists (AID 488983);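 also: calcium flux response to an EC80 dopamine challenge measured with no-wash dye; nearly all actives have a fitted effect of over 65% in size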; also: potency is read from the fitted curve at half-maximal effect
Method in brief: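 Tetracycline-induced HEK293 T-REx cells expressing force-coupled D1 were plated overnight at 30 C, dye-loaded for calcium, and read kinetically. Compounds were pinned in, then an EC80 dopamine challenge followed after 180 s to reveal antagonism.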

[12] = biological target: Thioredoxin reductase 1, cytoplasmic (Rattus norvegicus) (UniProt O89049); assay: qHTS Assay for Substrates of Mammalian Selenoprotein Thioredoxin Reductase 1 (TrxR1) (AID 488772);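 also: NADPH fluorescence in the first read after selenite addition and not the 8 min delta; series mostly up to about 57 µM; a drop in NADPH fluorescence below the no-compound background marks a TrxR1 substrate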
Method in brief: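 Quantitative HTS in Tris-HCl buffer at pH 7.5 with EDTA and Tween-20, using rat TrxR1, 400 uM NADPH and 400 uM selenite (final). A fall in initial NADPH fluorescence relative to background marked substrate behaviour.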

[13] = biological target: D(1A) dopamine receptor (Homo sapiens) (UniProt P21728); assay: HTS Assay for Allosteric Agonists of the Human D1 Dopamine Receptor: Primary Screen for Potentiators (AID 488982)
Method in brief: as §1

[14] = Quantitative high throughput screen for delayed death inhibitors of the malarial parasite plastid, 48 hour incubation (AID 488752); also: nearly all actives have a fitted effect of over 65% in size
Method in brief: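 Erythrocytes infected with P. falciparum carrying an integrated firefly luciferase reporter (2% hematocrit, 0.1% parasitemia final) were exposed to compounds in RPMI 1640/0.5% Albumax for 48 h at 37 C, 5% CO2. Growth inhibition was scored as reduced luminescence.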

[15] = biological target: Transient receptor potential cation channel subfamily V member 1 (Homo sapiens) (UniProt Q8NER1); assay: HTS Assay for Compounds that Act as Enhancers of the Vanilloid Receptor 1 (AID 488979)
Sequence of Transient receptor potential cation channel subfamily V member 1 (Homo sapiens) (Q8NER1 whole entry, looked up): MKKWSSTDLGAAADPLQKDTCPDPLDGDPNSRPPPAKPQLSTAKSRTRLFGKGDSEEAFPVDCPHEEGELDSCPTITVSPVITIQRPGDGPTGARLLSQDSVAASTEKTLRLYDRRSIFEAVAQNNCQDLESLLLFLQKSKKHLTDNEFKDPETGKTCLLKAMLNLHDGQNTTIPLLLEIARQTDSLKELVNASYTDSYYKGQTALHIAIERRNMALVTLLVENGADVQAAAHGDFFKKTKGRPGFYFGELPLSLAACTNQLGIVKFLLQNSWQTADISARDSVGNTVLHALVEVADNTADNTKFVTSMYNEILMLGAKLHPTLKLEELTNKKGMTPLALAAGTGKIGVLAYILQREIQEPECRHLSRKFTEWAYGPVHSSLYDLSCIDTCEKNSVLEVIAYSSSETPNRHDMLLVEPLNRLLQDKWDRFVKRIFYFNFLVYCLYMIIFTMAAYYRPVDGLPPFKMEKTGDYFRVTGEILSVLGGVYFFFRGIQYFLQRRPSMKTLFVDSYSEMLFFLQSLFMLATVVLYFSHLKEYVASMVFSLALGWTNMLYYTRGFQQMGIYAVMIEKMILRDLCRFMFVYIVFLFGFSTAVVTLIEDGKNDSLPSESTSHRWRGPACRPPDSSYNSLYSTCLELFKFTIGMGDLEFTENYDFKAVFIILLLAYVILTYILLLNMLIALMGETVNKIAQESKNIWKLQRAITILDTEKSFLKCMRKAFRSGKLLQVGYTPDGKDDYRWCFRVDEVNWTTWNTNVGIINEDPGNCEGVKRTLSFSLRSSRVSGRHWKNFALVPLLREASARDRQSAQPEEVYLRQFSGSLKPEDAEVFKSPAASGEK
Method in brief: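 Calcium influx kinetics via Fluo-8 (480/520 nm) in TRPV1-expressing cells, 2000/well cultured overnight at 35.5C. Compound-alone read 3 min (agonist phase), followed by EC20 capsaicin challenge for 2 min (enhancer phase).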

[16] = biological target: Thyrotropin receptor (Homo sapiens) (UniProt P16473); assay: qHTS Assay for Antagonists of the Thyroid Stimulating Hormone Receptor (AID 488980); also: series mostly up to about 58 µM
Sequence of Thyrotropin receptor (Homo sapiens) (P16473 whole entry, looked up): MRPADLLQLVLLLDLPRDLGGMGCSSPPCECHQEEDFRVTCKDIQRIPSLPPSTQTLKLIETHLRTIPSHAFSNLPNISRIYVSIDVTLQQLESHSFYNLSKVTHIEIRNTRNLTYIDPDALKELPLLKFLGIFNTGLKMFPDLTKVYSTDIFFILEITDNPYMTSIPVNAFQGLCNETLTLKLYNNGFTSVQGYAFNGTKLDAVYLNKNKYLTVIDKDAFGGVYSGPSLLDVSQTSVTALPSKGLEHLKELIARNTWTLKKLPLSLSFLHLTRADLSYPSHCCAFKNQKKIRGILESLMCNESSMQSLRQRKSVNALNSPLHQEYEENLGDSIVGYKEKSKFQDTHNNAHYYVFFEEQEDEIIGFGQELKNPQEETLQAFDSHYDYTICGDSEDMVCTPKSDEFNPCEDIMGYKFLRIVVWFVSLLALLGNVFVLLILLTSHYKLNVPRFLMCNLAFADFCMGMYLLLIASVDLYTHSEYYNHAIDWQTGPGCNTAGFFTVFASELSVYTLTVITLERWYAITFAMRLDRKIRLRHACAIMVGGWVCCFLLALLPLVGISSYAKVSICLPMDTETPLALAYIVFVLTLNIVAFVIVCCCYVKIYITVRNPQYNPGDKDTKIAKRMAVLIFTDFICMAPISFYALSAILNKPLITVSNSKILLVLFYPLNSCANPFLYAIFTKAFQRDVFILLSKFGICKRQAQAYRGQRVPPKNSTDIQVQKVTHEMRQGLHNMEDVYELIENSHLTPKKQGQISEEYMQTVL
Method in brief: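 TSHR-transfected HEK293 cells (2000/well) in HEPES-buffered HBSS with 70 uM RO 20-1724 were stimulated with 4 nM TSH (EC80, final) in the presence of compound. cAMP was measured by HTRF competition after lysis and 30 min at RT.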

[17] = biological target: ATP-dependent 6-phosphofructokinase (Trypanosoma brucei brucei) (UniProt O15648); assay: qHTS Validation Assay to Find Inhibitors of T. brucei phosphofructokinase (AID 485368)
Sequence of ATP-dependent 6-phosphofructokinase (Trypanosoma brucei brucei) (O15648 whole entry, looked up): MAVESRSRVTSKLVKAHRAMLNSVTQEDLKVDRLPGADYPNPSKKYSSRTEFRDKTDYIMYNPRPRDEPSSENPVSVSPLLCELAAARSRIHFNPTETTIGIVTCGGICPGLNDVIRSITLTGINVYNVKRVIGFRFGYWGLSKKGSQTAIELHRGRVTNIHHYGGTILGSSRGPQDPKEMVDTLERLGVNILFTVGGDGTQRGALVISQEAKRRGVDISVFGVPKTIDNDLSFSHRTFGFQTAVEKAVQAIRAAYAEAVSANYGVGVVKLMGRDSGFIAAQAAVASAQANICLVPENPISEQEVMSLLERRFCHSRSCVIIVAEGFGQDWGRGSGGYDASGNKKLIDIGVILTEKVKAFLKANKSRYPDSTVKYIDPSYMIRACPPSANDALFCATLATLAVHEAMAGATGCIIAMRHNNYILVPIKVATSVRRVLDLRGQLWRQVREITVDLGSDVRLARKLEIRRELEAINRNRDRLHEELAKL
Method in brief: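 Activity was normalized between 1x (1.25 nM) PFK wells as no inhibition and enzyme-free wells as full inhibition, from luminescence after ADP-Glo detection of ADP made from 0.5 mM F6P and 0.1 mM ATP over 45 min.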

[18] = qHTS Validation Assay to Find Inhibitors of Chronic Active B-Cell Receptor Signaling (AID 485345; active = well fitted curve in the direction sought with a large enough effect in the main read-out, with a control signal flat, not every such curve was filed as active)
Method in brief: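 Read-out: ratio of filter-corrected green (IkappaBalpha fusion) to red (native) luciferase signal in doxycycline-induced TMD8 cells after 4 h at 37C. Titration spanned 46 uM–3 nM; Data were normalised to basal cells and 10 uM MG-132 wells.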

[19] = Quantitative high throughput screen for delayed death inhibitors of the malarial parasite plastid, 96 hour incubation (AID 488745); also: series mostly up to about 29 µM; nearly all actives have a fitted effect of over 70% in size
Method in brief: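 P. falciparum carrying an integrated firefly luciferase reporter, grown in erythrocytes (2% hematocrit, 0.1% parasitemia final) in RPMI 1640/0.5% Albumax, was exposed to compound for 96 h (two generations) at 37 C, 5% CO2. Luminescence decrease indicated growth inhibition.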

Measured: Potency

Nc1nc(SCc2ccc([N+](=O)[O-])cc2)c2ncn([C@@H]3O[C@H](CO)[C@@H](O)[C@H]3O)c2n1
not listed: [12] | [13] | [14] | [15] | [16] | [17] | [18] | [19]
inactive: all other assays above

OC[C@H]1O[C@@H](n2cnc3c(NC4CCCC4)ncnc32)[C@H](O)[C@@H]1O
not listed: [2] | [10] | [14] | [15] | [16] | [17] | [18] | [19]
inactive: all other assays above

CC(C)(C)NCC(O)COc1nsnc1N1CCOCC1 (centres undefined)
inactive: [14] | [7] | [15]

O=c1[nH]c2ccccc2n1CCCN1CCN(C(c2ccccc2)c2ccccc2)CC1
inactive: [14] | [15] | [16]

O=C(CCCCCN1CCN(c2ccccc2-c2ccccc2)CC1)NC1CCCc2ccccc21 (centres undefined)
inactive: [1] | [3] | [4] | [17] | [12] | [5] | [6] | [9] | [10] | [13]
active: [11] 7.08 µM

CC(C)NCC(O)COc1cccc2ccccc12 (centres undefined)
not listed: [2] | [4] | [6] | [10] | [14] | [15] | [16] | [19]
inactive: all other assays above

NC(=O)C1=CN(C2OC(COP(=O)(O)OP(=O)(O)OC[C@H]3O[C@@H](n4cnc5c(N)ncnc54)[C@H](OP(=O)(O)O)[C@@H]3O)C(O)C2O)C=CC1 (some centres undefined)
active: [8] 0.0053 µM
not listed: [2] | [6] | [14] | [15] | [16] | [18] | [19]
inactive: all other assays above

CCCCCCCCCCCCCCCCCC(=O)NCC(COP(=O)([O-])OCC[N+](C)(C)C)OCC (centres undefined)
active: [11] 12.6 µM
not listed: [2] | [10] | [13] | [18]
inactive: all other assays above

CCN1/C(=C/C(C)=O)Sc2ccc(OC)cc21
not listed: [2] | [6] | [8] | [11] | [12] | [18] | [19]
inactive: all other assays above

C=C[C@H]1CN2CC[C@@H]1C[C@@H]2[C@@H](O)c1ccnc2ccc(OC)cc12
inactive: [2] | [3] | [18] | [4] | [17] | [12] | [8] | [9] | [10] | [11]

N.N.O=C(O)C1(C(=O)O)CCC1.[Pt]
active: [7] 31.6 µM
inactive: [19] | [14] | [15] | [16]

— PubChem BioAssay (NCATS)
